Some test systems named below: SR leukemia; RPMI-8226 leukemia; OVCAR-8 ovarian; OVCAR-5 ovarian; OVCAR-4 ovarian; SK-OV-3 ovarian; IGROV1 ovarian; OVCAR-3 ovarian; HS 578T breast; NCI/ADR-RES ovarian; T-47D breast; BT-549 breast; MDA-MB-435 melanoma; SW-620 colon; MCF7 breast; HCT-116 colon; HCC-2998 colon; KM12 colon; MDA-MB-468 breast.
Holding throughout (assay): NCI-60 one-dose screen, 48 h (100 = growth as untreated, 0 = no growth, -100 = all killed)
Holding throughout (details): 10 µM unless noted

Drawing on PubChem BioAssay (NCI), this text covers growth for 8 compounds.

This is part of a sample that, as a whole, favours compounds with a hit. Of some 83,000 tested, about 20% had one in any assay.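 The test compound was applied at a single concentration to cells in 96-well plates for 48 hours, and percent growth was recorded.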 A number with no mark means an inactive call. The source made the active and inactive calls. Rule for the calls: active = growth percent below 10; inactive = the rest.

Take `C=CC[N+](C)(C)CCn1c2ccccc2c2nc3cc(C)c(C)cc3nc21`: the growth in the assay on SR leukemia is 85%; in the assay with RPMI-8226 leukemia, 95.1%; in the assay with OVCAR-8 ovarian, 98.4%; in the assay on OVCAR-5 ovarian it was 111%; in the assay on OVCAR-4 ovarian it was 95%; in the assay on SK-OV-3 ovarian it was 96.7%. Moreover, the growth in the assay with IGROV1 ovarian was 42.6%; in the assay on OVCAR-3 ovarian, 96.4%; in the assay with HS 578T breast it was 56.2%; with NCI/ADR-RES ovarian it was 108%; with T-47D breast, 99.9%; with BT-549 breast, 54.6%. For the same compound, the growth in the assay with MDA-MB-435 melanoma was 99.6%; in the assay with SW-620 colon, 94.6%; in the assay with MCF7 breast it was 80%; with HCT-116 colon it was 98.4%; in the assay on HCC-2998 colon it was 96.2%; with KM12 colon, 99%. The growth in the assay on MDA-MB-468 breast was -2.23% (active).
Consider `Cn1cc(-c2cc3nc(-c4c[nH]c5ccc(Br)cc45)cc(N)n3n2)c2ccccc21`, for which the growth is 2.66% (active) in the assay on SR leukemia; -10.1% (active) in the assay on RPMI-8226 leukemia; -85.1% (active) in the assay on OVCAR-8 ovarian; -86.1% (active) in the assay with OVCAR-5 ovarian; -57% (active) in the assay with OVCAR-4 ovarian; -66.5% (active) in the assay with SK-OV-3 ovarian. In addition, the growth in the assay on IGROV1 ovarian is -57.2% (active); in the assay on OVCAR-3 ovarian it was -40% (active); in the assay on HS 578T breast, -22.5% (active); with NCI/ADR-RES ovarian it was -32.8% (active); in the assay with T-47D breast, -60.8% (active); in the assay on BT-549 breast it was -63.6% (active). Further, the growth in the assay with MDA-MB-435 melanoma was -88.6% (active); with SW-620 colon, -63.5% (active); with MCF7 breast it was -87.2% (active); in the assay with HCT-116 colon it was -90.6% (active); in the assay with HCC-2998 colon, -82.4% (active); with KM12 colon, -83% (active). Further, the growth with MDA-MB-468 breast is -70.3% (active).
Consider `Cc1nc(Nc2ncc(C(=O)Nc3c(C)cccc3Cl)s2)cc(N2CCN(CCCNC(=O)COc3ccc(C4CCC(=O)NC4=O)cc3)CC2)n1` (configuration not stated), for which the growth with SR leukemia was 20%; with RPMI-8226 leukemia it was 76.4%; in the assay with OVCAR-8 ovarian it was 34%; in the assay with OVCAR-5 ovarian, 26.3%; with OVCAR-4 ovarian, 85.8%; in the assay on SK-OV-3 ovarian, -17.9% (active). The growth is -45.2% (active) in the assay with IGROV1 ovarian; 72% in the assay on OVCAR-3 ovarian; -16% (active) with HS 578T breast; 106% with NCI/ADR-RES ovarian; 64.1% with T-47D breast; 68.5% in the assay on BT-549 breast. In addition, the growth with MDA-MB-435 melanoma was 81%; in the assay with SW-620 colon it was 118%; in the assay with HCT-116 colon it was 42.2%; in the assay on HCC-2998 colon it was 114%; in the assay with KM12 colon, 82%; in the assay with MDA-MB-468 breast, -23.4% (active).
As for `C=C1CC[C@@H]2[C@]3(C)COC(c4cn[nH]c4-c4cccc(Cl)c4)O[C@@H]3CC[C@@]2(C)[C@@H]1C/C=C1/C(=O)OCC1O` (some centres not stated), the growth was 14.7% in the assay on SR leukemia; -11.7% (active) in the assay on RPMI-8226 leukemia; -23.3% (active) with OVCAR-8 ovarian; -62% (active) in the assay with OVCAR-5 ovarian; 35.2% with OVCAR-4 ovarian; 49.6% in the assay with SK-OV-3 ovarian. The growth in the assay on IGROV1 ovarian is -44.1% (active); with OVCAR-3 ovarian it was -62% (active); in the assay with HS 578T breast it was 26.8%; with NCI/ADR-RES ovarian, -56.4% (active); in the assay with T-47D breast, -2.68% (active); with BT-549 breast, -92.4% (active). Besides, the growth is -32.5% (active) in the assay with MDA-MB-435 melanoma; -57.6% (active) in the assay on SW-620 colon; -91.6% (active) in the assay on HCT-116 colon; -91.2% (active) in the assay with HCC-2998 colon; -25.2% (active) with KM12 colon; -84.3% (active) in the assay with MDA-MB-468 breast.
For the compound `CCCSc1nc(Nc2ccc(S(N)(=O)=O)cc2)c(C#N)c(-c2ccc(Cl)cc2)n1`, the growth was 18.5% in the assay on SR leukemia; 11.2% in the assay with RPMI-8226 leukemia; 15.2% in the assay on OVCAR-8 ovarian; 61.1% with OVCAR-5 ovarian; 7.47% (active) in the assay with OVCAR-4 ovarian; -32.6% (active) in the assay on SK-OV-3 ovarian. The growth in the assay with IGROV1 ovarian was 43%; in the assay on OVCAR-3 ovarian it was 31.7%; with HS 578T breast, 12.5%; in the assay with NCI/ADR-RES ovarian, 26.8%; with T-47D breast, 86.5%; in the assay on BT-549 breast, 77.7%. Moreover, the growth in the assay on MDA-MB-435 melanoma is 48%; with SW-620 colon it was 37.6%; with HCT-116 colon, -67.1% (active); with HCC-2998 colon, 8.65% (active); in the assay with KM12 colon, 41.7%; in the assay with MDA-MB-468 breast, 17.3%.
With `COc1cc2c(c(OC)c1OC)C(=O)CC(c1cccc(NC(=O)c3cc(NC(=O)[C@H](C)N)ccc3Cl)c1)O2` (some centres not stated), the growth in the assay with SR leukemia is 9.41% (active); with RPMI-8226 leukemia it was 4.69% (active); with OVCAR-8 ovarian, 9.03% (active); with OVCAR-5 ovarian it was 88%; in the assay on OVCAR-4 ovarian it was 44.4%; with SK-OV-3 ovarian, 102%. The growth in the assay with IGROV1 ovarian is 70.3%; in the assay on OVCAR-3 ovarian, 25.7%; with HS 578T breast it was 66.9%; in the assay on NCI/ADR-RES ovarian, 11.1%; with T-47D breast, 18.5%; with BT-549 breast, -5.64% (active). Further, the growth in the assay on MDA-MB-435 melanoma is 2.82% (active); with SW-620 colon, 18.5%; in the assay with MCF7 breast, 13.8%; in the assay with HCT-116 colon, 23.4%; in the assay with HCC-2998 colon, 81%; with KM12 colon, 41.7%. In addition, the growth with MDA-MB-468 breast was 9.2% (active).
Turning to `COc1c(F)ccc(C(=O)Nc2ccc3nc(NC(=O)C4CCCN(S(=O)(=O)c5ccc(C#N)cc5)C4)sc3c2)c1F` (configuration not stated), the growth with SR leukemia is 74.4%; in the assay with RPMI-8226 leukemia it was 70.1%; in the assay on OVCAR-8 ovarian it was 111%; in the assay on OVCAR-5 ovarian, 103%; in the assay on OVCAR-4 ovarian, 86.3%; with SK-OV-3 ovarian, 103%. Besides, the growth in the assay on IGROV1 ovarian was 97.1%; in the assay with OVCAR-3 ovarian, 102%; in the assay on HS 578T breast, 79.1%; with NCI/ADR-RES ovarian it was 96.1%; with T-47D breast it was 61.9%; in the assay with BT-549 breast it was 75.8%. Further, the growth in the assay with MDA-MB-435 melanoma is 105%; in the assay with SW-620 colon, 102%; in the assay on HCT-116 colon, 74%; with HCC-2998 colon it was 119%; in the assay on KM12 colon it was 96.3%.
Take `CCCCSc1nc(NCCc2c[nH]c3ccccc23)c(C#N)c(-c2ccc(OC)cc2)n1`: the growth is 5.98% (active) with SR leukemia; 30.7% with RPMI-8226 leukemia; 79.2% in the assay with OVCAR-8 ovarian; 87% with OVCAR-5 ovarian; 67.2% with OVCAR-4 ovarian; 83.7% in the assay on SK-OV-3 ovarian. For the same compound, the growth in the assay on IGROV1 ovarian is 102%; in the assay with OVCAR-3 ovarian, 83.6%; in the assay with HS 578T breast it was 47%; with NCI/ADR-RES ovarian it was 51.7%; in the assay with T-47D breast it was 30.7%; with BT-549 breast, 99.4%. The growth in the assay with MDA-MB-435 melanoma is 72.2%; in the assay with SW-620 colon it was 52.8%; in the assay on MCF7 breast it was 17.7%; with HCT-116 colon, 21.4%; in the assay on HCC-2998 colon, 49.2%; in the assay on KM12 colon, 36.2%. For the same compound, in the assay on MDA-MB-468 breast, the growth is 51.1%.
